PubChem BioAssay AID504832 (National Center for Advancing Translational Sciences (NCATS), 2011)
About 18,000 (5.8%) of roughly 310,000 compounds were called active. About 22% were inconclusive and are not listed. Shown is part of a subset that was picked to be rich in actives. Unmarked numbers belong to inactive results. Calls follow the shape of the dose curve; as a rule, active = well fitted inhibition curve with a large enough effect; inconclusive = small, poorly fitted or top-dose-only effect, or another doubt; inactive = no such curve, though single readings can be large or run the other way.

Experiment: Primary qHTS for delayed death inhibitors of the malarial parasite plastid, 48 hour incubation
Conditions: P. falciparum luciferase growth in erythrocytes; series mostly up to 28.7 µM; activity change, negative = inhibition: at the top concentration
Text: The goal of this screen is to discover new antimalarial compounds that act by inhibiting the development of the apicoplast in the malarial parasite Plasmodium falciparum. The biochemical processes that make this organelle essential for erythrocytic stage parasites are not well understood. However, antibiotics such as azithromycin and tetracycline, which target the apicoplast translational machinery, have a potent antimalarial effect.
We have developed a cell-based assay that measures parasite growth based on the expression of an integrated copy of a firefly luciferase reporter. To detect small molecules that cause this "delayed death" phenotype, erythrocytes infected with the luciferase-expressing parasites were incubated with compounds for either one or two generations, corresponding to 48 and 96 hours, respectively. Compounds that inhibit parasite growth in the second generation, but not the first, should be enriched in antimalarials that target the apicoplast. Growth inhibition is detected by a decrease in luciferase activity.
Assay Provider: David Fidock and Eric Ekland, Columbia University
Keywords: NIH Roadmap, MLPCN, MLI, MLSMR, qHTS, NCGC, qHTS, malaria, luciferase, viability
Four microliters of culture medium (RPMI 1640 with 0.5% w/v Albumax (GIBCO), 24 mM sodium bicarbonate and 10 ug/mL gentamycin) were dispensed by a Multi-drop Combi into white solid 1536-well plates (Grenier) and 23 nL compound was added by a pin tool. Four microliters of infected erythrocytes (2% hematocrit, 0.1% parasitemia final concentration) in culture medium were dispensed and the plates incubated for 48 hours at 37 C in 5% CO2. Two microliters of luciferase detection reagent was added and luminescence was detected by a ViewLux (PerkinElmer) reader.
% is scaled to controls: 0 for no effect and ±100 for the full control effect; potency is read from the fitted curve at half-maximal effect.

Compound | Potency | activity change, negative = inhibition
CC1=CC(C)(C)Nc2ccc(OC(=O)CN3C(=O)C4CCCCC4C3=O)cc21 (stereo not given) | 10.4 µM (active) | 
CC(C)(CNC(=O)CNC(=O)C1CCCCC1)N1CCOCC1 |  | -4.63%
O=C(NCC(c1cccnc1)N1CCN(c2ccccc2)CC1)Oc1ccccc1 (stereo not given) | 13.1 µM (active) | 
Cc1nn(-c2ccccc2)c(C)c1C(=O)OCC(=O)NC(=O)NC1CCCCC1 |  | 1.1%
Cc1nc2nc(SCC(=O)Nc3cccc(F)c3)[nH]c2cc1Br |  | 39.1%
O=C(OCC(=O)N(CCc1ccccc1)Cc1ccccc1)c1ccccc1[N+](=O)[O-] |  | 33.7%
CC(NC(=O)c1cc(=O)[nH]c2ccccc12)c1ccc(F)cc1F (stereo not given) |  | -8.85%
CCOCCCNc1c(CC)c(C)c(C#N)c2nc3ccccc3n12 | 3.29 µM (active) | 
Cc1ccc(N=C2SCCCN2C(=O)c2cccc(N3C(=O)CCC3=O)c2)cc1Cl |  | 0.551%
CCN1CCN(c2ccc([N+](=O)[O-])cc2C#N)CC1 | 4.15 µM (active) | 
O=C(CSc1nnc(-c2cccs2)n1-c1ccccc1)N1CCN(C(=O)c2ccco2)CC1 |  | -13.2%
O=C(Nc1cccc(F)c1)c1ccc(S(=O)(=O)N2CCCC2)cc1 |  | -26.6%
O=C(O)C1CC=C(Cl)CC1C(=O)NCc1ccccc1 (stereo not given) |  | 1.48%
COC(=O)c1ccc(C23CC4(C2)[C@H](CN(Cc2cccnc2)[C@@H]4c2ccccc2)C3c2ccc(Cl)nc2)cc1 (stereo not given in full) | 10.4 µM (active) | 
CCO[C@@H]1OC(C(=O)N2CCOCC2)=C[C@H](C)[C@H]1CCCO |  | 12.4%
COc1cc(CN2CCC(C(N)=O)CC2)ccc1OCc1ccccc1 |  | 119%
Nc1ccc(Nc2cc(O)c3ncccc3c2)cc1 | 10.4 µM (active) | 
CCn1c(SC(C)C(=O)Nc2ccc(N3CCOCC3)cc2)nnc1-c1ccco1 (stereo not given) |  | 7.63%
Cc1cccc(CCNS(=O)(=O)c2ccc3c(c2)NC(=O)CO3)c1 |  | 12.1%
Cc1ccc(CNC(=O)C(=O)c2cn(CC(=O)N3CCOCC3)c3ccccc23)cc1 |  | 47.3%
COc1ccc(C(=O)NCc2nnc(SCC(=O)NC3=NCCS3)n2C)cc1 |  | 10.4%
O=C(NC(Cc1ccccc1)C(=O)N1CCCC(C(F)(F)F)C1)c1ccccc1 (stereo not given) |  | -0.11%
O=C(CSc1ccc2nnc(-c3ccccc3)n2n1)N1CCCc2ccccc21 | 13.1 µM (active) | 
CCO[C@H]1OC(C(=O)N2CCOCC2)=C[C@@H](c2ccc3c(c2)OCO3)[C@@H]1CCCO |  | 39.8%
O=C(O)c1ccc(OCC2CCCO2)cc1 (stereo not given) |  | 10%
CCOCC(=O)Nc1ncc(S(=O)(=O)c2ccc([N+](=O)[O-])cc2)s1 |  | -20.2%
CCOC(=O)c1cnc2ccc(F)cc2c1Nc1ccc2c(c1)OCCO2 | 9.28 µM (active) | 
CN(CC(=O)Nc1ccc(Cl)cc1)CC(=O)Nc1cccc2ccccc12 |  | 12.5%

Compound | Potency | activity change, negative = inhibition
COCCOC(=O)C1=C(C)NC(=O)NC1c1cc2c(cc1Br)OCO2 (stereo not given) |  | -13.4%
COc1ccccc1/C=C1\SC(=O)N(CCC(=O)N(C)C2CCS(=O)(=O)C2)C1=O (stereo not given) |  | -8.56%
CC(=O)NC12CC3CC(C1)CC(C(=O)N1CCN(C(=O)c4ccco4)CC1)(C3)C2 |  | 85.7%
OCC[C@H]1C[C@@H](O)[C@H](O)[C@@]2(OCCc3ccccc32)O1 |  | 10%
O=C(CSc1n[nH]c(-c2cccs2)n1)N1CCCCC1 |  | 25.1%
O=C(NCCCn1ccnc1)c1cc(Br)c(Br)s1 |  | -13%
Cc1ccc(NC(=O)CN2CCc3ccccc3C2)cc1C |  | 8.17%
O=C(Nc1cccc(OC(=O)N2CCCCC2)c1)N1CCOCC1 | 10.4 µM (active) | 
Cc1cccc(NC(=O)C(C)SCc2ccccc2)c1 (stereo not given) |  | 16.4%
CC1CCN(S(=O)(=O)c2ccc(S(=O)(=O)NCc3ccco3)cc2)CC1 |  | 7.63%
COc1cc(C2C(C(=O)c3ccc(C)o3)=C(O)C(=O)N2CCc2ccccc2)ccc1O (stereo not given) |  | 56.4%
O=C(CNC(=O)c1ccc2ccccc2c1)Nc1ncccc1O |  | 96.1%
CS(=O)(=O)N(CC(=O)N1CCN(Cc2ccc3c(c2)OCO3)CC1)c1ccc2c(c1)OCO2 |  | -6.02%
CC(C)c1nc(SCC(=O)Nc2cccc(C(=O)O)c2)c2c3c(sc2n1)CCCC3 |  | 27.6%
O=S(=O)(Nc1cccc(-c2ccc(N3CCOCC3)nn2)c1)c1ccc(Cl)c(Cl)c1 |  | 1.25%
C/C(=N/OC(=O)c1ccc(Br)cc1)c1ccc(C)cc1 |  | 19.2%
C/C(=N\Nc1nncc2ccccc12)c1ccc(Cl)c([N+](=O)[O-])c1 |  | 50.4%
CN(CCc1ccccc1)c1ccc([N+](=O)[O-])cn1 |  | 39.2%
COc1ccc(-c2cc(C(=O)NC(Cc3c[nH]c4ccccc34)C(=O)O)c(C)o2)cc1OC (stereo not given) |  | 36.3%
NS(=O)(=O)c1cccc(NC(=O)CC23CC4CC(CC(Br)(C4)C2)C3)c1 |  | 25.6%
Clc1ccc2nc3c(c(-c4ccccc4)c2c1)CNCC3 | 13.1 µM (active) | 
O=C(CSCc1ccccc1)Nc1ccccc1 |  | 56.7%
Cc1ccc(C)c(NC(=S)NCC(c2cccnc2)N2CCOCC2)c1 (stereo not given) |  | 18.8%
CCC(c1nnnn1C1CCCC1)N(Cc1cccs1)Cc1cc2cccc(C)c2[nH]c1=O (stereo not given) | 10.4 µM (active) | 
CCOC(=O)c1ccc2[nH]c3c(c2c1)CCCC3NC=O (stereo not given) |  | 3.34%
COc1ccc(CCNC(=O)COC(=O)Cc2cccc(F)c2)cc1 |  | -17.1%
Cc1ccc(C(=O)Nc2ccn(C)n2)cc1 |  | 4.9%
